Experimental data from PubChem BioAssay.
Potency and affinity values are given separately. Records with an inconclusive call do not appear. The source made the active and inactive calls. Unless noted, how the calls were made is not given here.

Assays:
[1] = cytotoxicity in PAX8-dependent RMG-1 cells, dose response, cell-based, cherry-pick (AID 687029;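 active means signal drop whose fitted half-maximal concentration is at most twice the top valid dose, in every test run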;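 further: cells exposed to compound for 96 hours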)
[2] = cytotoxicity in IOSE-T80 ovarian epithelial cells, dose response, selectivity assay for PAX8 inhibitor project, cell-based, cherry-pick (AID 687032;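 active means fitted half-maximal concentration for viability loss no higher than twice the top valid dose, in every repeat run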;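 further: cells exposed to compound for 96 h before reading; 0% = neutral control wells and -100% = 2 µM mitoxantrone kill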)
[3] = inhibitors of CMV-promoter luciferase reporter, dose response, counter-screen for Pax8 inhibitor project, cell-based, HEK293, luminescence, dry powder (AID 743020;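 active means signal-lowering compounds whose fitted half-maximal concentration is at or below twice the top tested dose in every run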;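 further: HEK293 cells stably expressing the CMV luciferase reporter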)
[4] = non-specific cell cytotoxicity, dose response, cytotoxicity control for PAX8 inhibitor project, plate reader, dry powder samples (AID 743021)
[5] = NIH:OVCAR-3 ovarian cancer cell cytotoxicity, dose response, PAX8 inhibitor project, plate reader, dry powder samples (AID 743044); conditions: max activity: at 35 µM, active compounds read low unless noted
[6] = A2780 ovarian cancer cell cytotoxicity, dose response, cytotoxicity control, plate reader, dry powder samples (AID 743046);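 further: 0% = neutral control wells and -100% = cytotoxic reference compound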
[7] = cytotoxicity in OVCAR8 ovarian cancer cells, dose response, PAX8 project, cell-based, plate reader, dry powder samples (AID 743197)
[8] = IOSE-T80 ovarian epithelial cell cytotoxicity, dose response, cytotoxicity control for PAX8 inhibitor project, plate reader, dry powder samples (AID 743045);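 further: 0% = neutral control median and -100% = positive control median; more negative values mean more cell killing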

Measured: max activity

N#C[C@@H]1[C@@H](c2ccc(-c3cccc(F)c3)cc2)[C@H](CO)N1C(=O)NC1CCCC1
inactive: [1] | [2] | [3] | [4] | [5] 15.7% [at 0.26 µM, active compounds read low] | [6] | [7]

C[C@@H]1CN([C@H](C)CO)C(=O)c2cc(NS(=O)(=O)c3ccccc3)ccc2O[C@@H](C)CCCCO[C@@H]1CN(C)Cc1ccc(Cl)c(Cl)c1
inactive: [1] | [2] | [3] | [4] | [5] -20% [at 9 µM, active compounds read low] | [8] | [6]

O=C(C[C@@H]1CC[C@@H]2[C@H](COC[C@H](O)CN2S(=O)(=O)c2ccccc2Cl)O1)N1CCC(Cc2ccccc2)CC1
inactive: [1] | [2] | [3] | [4] | [5] -15.3% | [6]

C[C@@H]1CCCCO[C@@H](CN(C)Cc2ccc(C(F)(F)F)cc2)[C@H](C)CN([C@@H](C)CO)C(=O)c2cc(NS(=O)(=O)c3ccc(F)cc3)ccc2O1
inactive: [1] | [2] | [3] | [4] | [5] -6.08% | [8] | [6]

O=C(C[C@H]1CC[C@H]2[C@@H](COC[C@@H](O)CN2Cc2ccc3c(c2)OCO3)O1)Nc1ccc(-c2ccccc2)cc1
inactive: [1] | [2] | [3] | [4] | [5] 60.4% [at 2.1 µM, active compounds read low] | [8] | [6] | [7]

N#C[C@@H]1[C@@H](c2ccc(-c3ccccc3F)cc2)[C@@H](CO)N1C(=O)C1CCC1
inactive: [1] | [2] | [3] | [4] | [5] -15.9% | [8] | [6] | [7]

Cc1cccc(S(=O)(=O)N2CC[C@@H]3[C@H](CO)N(C)c4ccc(C#Cc5ccc(F)cc5)cc4[C@@H]32)c1
inactive: [1] | [2] | [3] | [4] | [5] -16.3% [at 30 µM, active compounds read low] | [8] | [6]

O=C(C[C@@H]1CC[C@@H]2[C@H](COC[C@H](O)CN2Cc2ccc3c(c2)OCO3)O1)Nc1ccc(-c2ccccc2)cc1
inactive: [1] | [2] | [3] | [4] | [5] 25.3% [at 0.5 µM, active compounds read low] | [8] | [6] | [7]

C[C@@H]1CCCCO[C@@H](CN(C)Cc2ccc(Cl)c(Cl)c2)[C@H](C)CN([C@H](C)CO)C(=O)c2cc(NS(=O)(=O)c3ccc(Cl)cc3)ccc2O1
inactive: [1] | [2] | [3] | [4] | [5] -24.1% | [8] | [6]

C[C@@H]1CN([C@H](C)CO)C(=O)c2cc(NS(=O)(=O)c3ccc(Cl)cc3)ccc2O[C@@H](C)CCCCO[C@H]1CN(C)S(=O)(=O)c1ccc(F)cc1
inactive: [1] | [2] | [3] | [4] | [5] 26.2% [at 1 µM, active compounds read low] | [8]

C[C@@H]1CN([C@@H](C)CO)C(=O)Cc2cc(NS(=O)(=O)c3ccc(F)cc3)ccc2O[C@H]1CN(C)Cc1ccc(Cl)c(Cl)c1
inactive: [1] | [2] | [3] | [4] | [8]

C[C@H](CO)N1C[C@H](C)[C@@H](CN(C)Cc2ccc(Cl)c(Cl)c2)Oc2ccc(NC(=O)Nc3ccc(C(F)(F)F)cc3)cc2CC1=O
inactive: [1] | [2] | [3] | [4] | [5] 17.7% [at 0.5 µM, active compounds read low] | [8] | [6] | [7]

COc1ccccc1S(=O)(=O)N(C)C[C@H]1Oc2cc(C#CCC3CCCC3)ccc2S(=O)(=O)N([C@H](C)CO)C[C@H]1C
inactive: [1] | [2] | [3] | [4] | [8]

C[C@@H]1CN([C@H](C)CO)C(=O)c2c(c3ccccc3n2C)-c2ccccc2CO[C@H]1CN(C)S(=O)(=O)c1ccc(C(F)(F)F)cc1
inactive: [1] | [2] | [3] | [4] | [8]

C[C@@H]1CCCCO[C@@H](CN(C)Cc2ccc(C(F)(F)F)cc2)[C@H](C)CN([C@H](C)CO)C(=O)c2cc(NS(=O)(=O)c3ccccc3)ccc2O1
inactive: [1] | [2] | [3] | [4] | [5] -29.5% | [8] | [6]

C[C@@H]1CN([C@@H](C)CO)C(=O)Cc2cc(NS(=O)(=O)c3ccc(Cl)cc3)ccc2O[C@H]1CN(C)Cc1ccc(Cl)c(Cl)c1
inactive: [1] | [2] | [3] | [4] | [5] 11% [at 16 µM, active compounds read low] | [8] | [6] | [7]

C[C@H]1CN([C@@H](C)CO)C(=O)c2c(c3ccccc3n2C)-c2ccccc2CO[C@@H]1CN(C)Cc1cccc(C(F)(F)F)c1
inactive: [1] | [2] | [3] | [4] | [5] 14.4% [at 0.26 µM, active compounds read low] | [8] | [6]

C[C@@H]1CN([C@@H](C)CO)C(=O)c2cc(NC(=O)Cc3ccccc3)ccc2O[C@@H](C)CCCCO[C@@H]1CN(C)Cc1ccc(C(F)(F)F)cc1
inactive: [1] | [2] | [3] | [4] | [5] -8.58% | [8] | [6]

C[C@@H]1CN([C@@H](C)CO)C(=O)c2cc(NC(=O)Nc3ccc(C(F)(F)F)cc3)ccc2O[C@@H](C)CCCCO[C@@H]1CN(C)Cc1ccncc1
inactive: [1] | [2] | [3] | [4] | [5] 59.3% [at 2.1 µM, active compounds read low] | [8] | [6] | [7]

COc1cccc(-c2ccc([C@H]3[C@@H](CO)N(C(=O)c4ccccn4)[C@H]3C#N)cc2)c1
inactive: [1] | [2] | [3] | [4] | [5] -40.2% | [8] | [6]

C[C@H](CO)N1C[C@H](C)[C@H](CN(C)Cc2ccc(Cl)c(Cl)c2)OCCCC[C@H](C)Oc2ccc(NC(=O)Nc3ccc(C(F)(F)F)cc3)cc2C1=O
inactive: [1] | [2] | [3] | [4] | [5] 27.7% [at 2.1 µM, active compounds read low] | [8] | [6]

C[C@H]1CCCCO[C@H](CN(C)C(=O)Nc2cccc3ccccc23)[C@@H](C)CN([C@@H](C)CO)C(=O)c2cc(NS(=O)(=O)c3ccc(F)cc3)ccc2O1
inactive: [1] | [2] | [3] | [4] | [5] 28.1% [at 0.5 µM, active compounds read low] | [8] | [6]

COc1ccc(NC(=O)N2CCCCN3[C@H](CO)[C@H](c4ccc(C#Cc5ccccc5)cc4)[C@H]3C2)cc1
inactive: [1] | [2] | [3] | [4] | [5] -17.7% | [8] | [6] | [7]

COc1ccc(CN(C)C[C@H]2OCCCC[C@H](C)Oc3ccc(NC(=O)Nc4ccc(C(F)(F)F)cc4)cc3C(=O)N([C@@H](C)CO)C[C@@H]2C)cc1
inactive: [1] | [2] | [3] | [4] | [5] -11.3% | [8] | [6]

Cc1ccc(S(=O)(=O)Nc2ccc3c(c2)C(=O)N([C@H](C)CO)C[C@@H](C)[C@H](CN(C)S(=O)(=O)c2ccc(C)cc2)OCCCC[C@H](C)O3)cc1
inactive: [1] | [2] | [3] | [4] | [5] 32.9% [at 0.26 µM, active compounds read low] | [8] | [7]

C[C@H]1CCCCO[C@H](CN(C)C(=O)NC2CCCCC2)[C@@H](C)CN([C@@H](C)CO)C(=O)c2cc(NC(=O)Nc3ccc(C(F)(F)F)cc3)ccc2O1
inactive: [1] | [2] | [3] | [4] | [5] -30.4% | [8] | [6]

C[C@@H]1CCCCO[C@@H](CN(C)C(=O)Nc2ccc(F)cc2)[C@H](C)CN([C@H](C)CO)C(=O)c2cc(NS(=O)(=O)c3ccc(Cl)cc3)ccc2O1
inactive: [1] | [2] | [3] | [4] | [5] 17.7% | [8] | [6]

C[C@@H]1CCCCO[C@H](CN(C)S(=O)(=O)c2cccs2)[C@@H](C)CN([C@@H](C)CO)C(=O)c2cc(NC(=O)Nc3ccc(C(F)(F)F)cc3)ccc2O1
inactive: [1] | [2] | [3] | [4] | [5] -21.9% | [8] | [6] | [7]

O=C(C[C@H]1CC[C@@H]2[C@H](COC[C@H](O)CN2S(=O)(=O)c2cccc(F)c2)O1)Nc1ccc(-c2ccccc2)cc1
inactive: [1] | [2] | [3] | [4] | [5] 27.1% [at 0.5 µM, active compounds read low] | [8] | [6]

C[C@H](CO)N1C[C@H](C)[C@H](CN(C)S(=O)(=O)c2ccc(F)cc2)OCCCC[C@H](C)Oc2ccc(NS(=O)(=O)c3ccc(Cl)cc3)cc2C1=O
inactive: [1] | [2] | [3] | [4] | [5] -16.9% [at 4.2 µM, active compounds read low] | [8] | [7]

Cc1ccccc1-c1ccc([C@@H]2[C@@H](CO)N3CCCCN(C(=O)NC4CCCC4)C[C@H]23)cc1
inactive: [1] | [2] | [3] | [4] | [5] -4.19% [at 16 µM, active compounds read low] | [8] | [6] | [7]

C[C@@H]1CN([C@@H](C)CO)C(=O)c2cc(NC(=O)Cc3ccccc3)ccc2O[C@@H](C)CCCCO[C@H]1CN(C)Cc1ccc(C(F)(F)F)cc1
inactive: [1] | [2] | [3] | [4] | [5] -16.1% | [8] | [6]

C[C@@H]1CN([C@H](C)CO)C(=O)c2cc(NC(=O)Nc3ccc(F)cc3)ccc2O[C@@H](C)CCCCO[C@H]1CN(C)C(=O)C1CCCCC1
inactive: [1] | [2] | [3] | [4] | [5] 11.9% [at 16 µM, active compounds read low] | [8] | [7]

C[C@H](CO)N1C[C@H](C)[C@@H](CN(C)Cc2ccc(Oc3ccccc3)cc2)Oc2ccc(NS(=O)(=O)c3ccc(F)cc3)cc2CC1=O
inactive: [1] | [2] | [3] | [4] | [5] -23.5% [at 4.2 µM, active compounds read low] | [8] | [6]

C[C@H](O)C#Cc1cnc2c(c1)C(=O)N([C@H](C)CO)C[C@@H](C)[C@@H](CN(C)Cc1ccc(-c3ccccc3)cc1)O2
inactive: [1] | [2] | [3] | [4] | [5] 29.8% [at 2.1 µM, active compounds read low] | [8] | [6] | [7]
